Assay outcomes from PubChem.
A selection: hits, their analogues and other compounds. The true share with any hit is near 6.8%.
SW480 rerep: DNA re-replication induction in SW480 cells | 340,000 compounds, 1.8% hits | Potency, µM (highest dose often 46.1 µM), actives largely listed as activators | SW480 DNA re-replication, Hoechst DNA content imaging, 48 h; note: nearly all actives have a fitted effect of over 55% in size
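Quantitative HTS format with DMSO vehicle controls; 48 hr drug incubation at 37 C, then 40 min Hoechst staining and scanning imager measurement at 405 nm excitation.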
PINK1 modulator: modulators of PINK1 expression. Potency, µM (highest dose often 76.6 µM), hits mostly activators. PINK1 immunofluorescence, high-content cytometry, 24 h. 410,000 compounds, 0.2% hits. AID 624263; active = well fitted activation curve with a large enough effect; inconclusive = small, poorly fitted or top-dose-only effect; cell line not stated here; note: nearly all actives have a fitted effect of over 65% in size
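Measures PINK1 amount and localization on or inside mitochondria by immunofluorescence. Stable cells get compounds at 5 concentrations for 24 hours before fixation and staining; CCCP controls included.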
TSG101-PTAP inh: blocks PTAP/TSG101 interaction to inhibit HIV-1 budding. Fluorescence polarization, FITC-PTAP peptide / Tsg101 binding. AID 493005. 340,000 tested, under 10 active. Q99816. Potency, µM (highest dose often 115 µM), most hits filed as inhibitors; active = well fitted inhibition curve with a large enough effect in the main read-out, with a control signal flat, not every such curve was filed as active; inconclusive = small, poorly fitted or top-dose-only effect, or effect the other way, or a change in a side signal; inactive = no such curve, though single readings can be large or run the other way
Target sequence (Q99816 whole entry, looked up): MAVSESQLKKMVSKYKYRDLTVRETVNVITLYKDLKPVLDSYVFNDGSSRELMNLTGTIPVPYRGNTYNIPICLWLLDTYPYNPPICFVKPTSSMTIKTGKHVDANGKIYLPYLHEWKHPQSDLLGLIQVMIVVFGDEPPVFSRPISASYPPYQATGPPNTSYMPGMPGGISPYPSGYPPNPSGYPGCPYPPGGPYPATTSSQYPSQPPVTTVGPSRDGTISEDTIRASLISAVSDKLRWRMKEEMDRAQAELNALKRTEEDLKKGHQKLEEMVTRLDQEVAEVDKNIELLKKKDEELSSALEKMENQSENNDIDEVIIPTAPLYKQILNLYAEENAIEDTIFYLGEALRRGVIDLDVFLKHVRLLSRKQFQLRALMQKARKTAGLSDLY
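Fluorescence anisotropy tracks displacement of a FITC-tagged PTAP peptide (50 nM) from the Tsg101 binding domain (10 uM), following a 20 min room-temperature incubation at pH 7.5.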
KB-3-1 cytotox: kills parental KB-3-1 adenocarcinoma cells; 400,000 compounds, 1.4% hits; AID 1347075; KB-3-1 viability, CellTiter-Glo ATP luminescence, 72 h; Potency, µM (series often up to 46.1 µM), usual class: cytotoxic; note: nearly all actives have a fitted effect of over 60% in size
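Parental KB-3-1 adenocarcinoma cells in phenol-red-free DMEM with 10% FBS were pin-treated with compounds at several concentrations, incubated 72 h at 37 °C, and viability read by CellTiter-Glo luminescence; concentration-effect curves were fitted after normalization.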
KB-V1 cytotox: kills drug-selected multidrug resistant KB-V1 cells. KB-V1 MDR cells viability, CellTiter-Glo, 72 h. Potency, µM (series often up to 46.1 µM), usual class: cytotoxic. 400,000 compounds, 3.4% hits. AID 1347076; note: nearly all actives have a fitted effect of over 60% in size
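In this primary screen, KB-V1 cells overexpressing P-gp are incubated with library compounds (lowest to highest concentration) for 72 h at 37 degrees C before a luminescent ATP viability read.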
MCF10A rereplic: induces DNA re-replication in MCF 10a normal breast cells | MCF 10A DNA re-replication, Hoechst nuclear intensity, 48 h | Potency, µM (top dose mostly 46.1 µM), actives largely listed as activators | 350,000 compounds, 2.9% hits | AID 624296; note: nearly all actives have a fitted effect of over 50% in size
Of the large screens only hits and unclear results are named; the others gave an inactive call. Unless noted, calls come from the whole dose curve; as a rule, active = well fitted curve in the direction sought with a large enough effect; inconclusive = small, poorly fitted or top-dose-only effect, or another doubt; inactive = no such curve, though single readings can be large; an effect the other way counts as inactive or inconclusive.

COc1cc2c(cc1OC)C(=O)N1[C@H]3c4cc(Cl)ccc4OC[C@@H]3[C@H](c3ccccc3)[C@]1(C)C(=O)N2	SW480 rerep inconclusive, KB-3-1 cytotox inconclusive, KB-V1 cytotox inconclusive, MCF10A rereplic 9.2µM
COc1ccccc1-c1noc(-c2ccccc2)n1	none
COc1ccccc1-c1cc(C(F)(F)F)n2ncc(S(=O)(=O)c3ccccc3)c2n1	SW480 rerep 23.1µM
Cc1c(NC(=O)Cc2ccc(Cl)cc2)cccc1-c1nc2cccnc2s1	none (no result: SW480 rerep, TSG101-PTAP inh, MCF10A rereplic)
COc1cc(OC)c(C(=O)OCC(=O)N2CCN(S(=O)(=O)c3ccc(C)cc3C)CC2)cc1OC	KB-V1 cytotox 16µM
Cn1c2ccccc2c2n[nH]c(=O)nc21	KB-3-1 cytotox inconclusive
COc1ccc(C(=O)NN=C2CCCC2)cc1OC	KB-V1 cytotox inconclusive
Cc1ccc(NC(=O)C(=O)Nc2ccc(C)cn2)nc1	none
COc1ccc(OCC(=O)N2CCN(c3nnc(-c4ccc(C)cc4)c4ccccc34)CC2)cc1	KB-3-1 cytotox inconclusive, KB-V1 cytotox 5.17µM
C/C(=N/NC(=O)c1ccc(C)nc1)c1ccc2c(c1)CCCC2	SW480 rerep inconclusive, KB-3-1 cytotox inconclusive, KB-V1 cytotox 10µM, MCF10A rereplic inconclusive
CC1CCN(C(=O)Cn2c(SCC(=O)Nc3ccc(F)cc3)nc3ccccc32)CC1	KB-V1 cytotox inconclusive (no result: SW480 rerep, TSG101-PTAP inh, MCF10A rereplic)
Cc1ccc(O)c(CN(C)Cc2cc(C)ccc2O)c1	KB-3-1 cytotox inconclusive, KB-V1 cytotox 20.6µM
COc1ccc(-c2nc(-c3ccccc3OC)no2)cc1OC	KB-3-1 cytotox inconclusive, KB-V1 cytotox 6.51µM, MCF10A rereplic inconclusive
CCOc1ccc2nc(N3CCCC(C(=O)Nc4cc(Cl)c(OC)cc4OC)C3)sc2c1 (centres undefined)	none (no result: SW480 rerep, TSG101-PTAP inh, MCF10A rereplic)
COc1ccc(CNCCCSc2nnnn2C)c(OC)c1	none (no result: SW480 rerep, TSG101-PTAP inh, MCF10A rereplic)
CCOC(=O)[C@]12Cc3c(cc(OC)c(OC)c3OC)[C@H]1N(Cc1ccccc1)C(=O)c1cc(OC)ccc12	KB-3-1 cytotox 4.61µM, KB-V1 cytotox inconclusive (no result: SW480 rerep, TSG101-PTAP inh, MCF10A rereplic)
Cc1cc(NC(=O)NC(=O)c2ccccc2NC(=O)C(C)N)ccc1Oc1ncc(Br)cn1 (centres undefined)	SW480 rerep 2.9µM, KB-3-1 cytotox 0.23µM, KB-V1 cytotox 0.73µM, MCF10A rereplic inconclusive
Cc1cccc(N(C)C(=O)C(Cc2ccccc2)NS(=O)(=O)c2cccc3nsnc23)c1 (centres undefined)	none (no result: SW480 rerep, TSG101-PTAP inh, MCF10A rereplic)
O=C(NNC(=S)Nc1cccc(C(F)(F)F)c1)c1cccc(Cl)c1	SW480 rerep inconclusive, PINK1 modulator 15.8µM, KB-3-1 cytotox inconclusive, KB-V1 cytotox inconclusive, MCF10A rereplic inconclusive
CC(C)(C)NC(=O)C(c1ccncc1)N(Cc1cccs1)C(=O)Cn1nnc(-c2ccc(F)cc2)n1 (centres undefined)	MCF10A rereplic 10µM
COc1ccc(NC(=O)c2c(C)oc3ccc(O)c(CN4CCCCCC4)c23)cc1	none (no result: SW480 rerep, TSG101-PTAP inh, MCF10A rereplic)
CCN(CC)c1ccc(/C=C/C2=C3C=CC=CC3NC=C2)cc1 (centres undefined)	KB-3-1 cytotox inconclusive (no result: SW480 rerep, TSG101-PTAP inh, MCF10A rereplic)
Cc1c2cnn(CC(=O)N3CCN(c4ccc(F)cc4)CC3)c(=O)c2c(C)n1Cc1ccccc1F	none (no result: SW480 rerep, TSG101-PTAP inh, MCF10A rereplic)
NC(=O)c1cccc(-c2ccnc3c2CC(C(=O)NCc2ccco2)O3)c1 (centres undefined)	KB-3-1 cytotox 6.5µM (no result: SW480 rerep, TSG101-PTAP inh, MCF10A rereplic)
COc1ccccc1NC(=O)N(Cc1cccs1)Cc1cc2cc3c(cc2[nH]c1=O)OCO3	SW480 rerep inconclusive, KB-3-1 cytotox inconclusive, KB-V1 cytotox inconclusive, MCF10A rereplic 21µM
C=CCc1cccc(/C=N/NC(=O)c2ccc3nc[nH]c3c2)c1O	SW480 rerep inconclusive, KB-3-1 cytotox inconclusive, MCF10A rereplic 21µM
CCN1CCN(c2ccc(S(=O)(=O)N3CCOCC3)cc2NC(=O)C(C)Oc2cccc(Cl)c2)CC1 (centres undefined)	none
COc1cccc(-c2ccc(NC(=O)C3CCCN(Cc4cnn(C(C)C)c4)C3)cc2)c1 (centres undefined)	SW480 rerep inconclusive, KB-3-1 cytotox inconclusive, MCF10A rereplic 18.4µM
CC(=O)c1cccc(CN2CCCC(C(=O)Nc3ccc(-c4ccco4)cc3)C2)c1 (centres undefined)	SW480 rerep 8.2µM, MCF10A rereplic inconclusive
CCOC(=O)c1[nH]c(C)c(CCC(=O)N2CCN(c3cc(C)ccc3C)CC2)c1C	KB-3-1 cytotox inconclusive, KB-V1 cytotox inconclusive (no result: SW480 rerep, TSG101-PTAP inh, MCF10A rereplic)
COC(=O)C1=CN(Cc2ccc(OC)c(OC)c2)C=C(C(=O)OC)C1c1cccc(OC)c1OC	SW480 rerep inconclusive, MCF10A rereplic inconclusive
